In ChEMBL document CHEMBL3988442, “University of Dundee, Small-Polar-MMV Screening Library” (2021) one finds PXC50 and Percent Effect data, which are given here for four molecules.

The target in experiment [1] is T1, Methionyl-tRNA synthetase, putative (Leishmania donovani (strain BPK282A1)) (UniProt E9BF75).
T1 sequence (whole entry): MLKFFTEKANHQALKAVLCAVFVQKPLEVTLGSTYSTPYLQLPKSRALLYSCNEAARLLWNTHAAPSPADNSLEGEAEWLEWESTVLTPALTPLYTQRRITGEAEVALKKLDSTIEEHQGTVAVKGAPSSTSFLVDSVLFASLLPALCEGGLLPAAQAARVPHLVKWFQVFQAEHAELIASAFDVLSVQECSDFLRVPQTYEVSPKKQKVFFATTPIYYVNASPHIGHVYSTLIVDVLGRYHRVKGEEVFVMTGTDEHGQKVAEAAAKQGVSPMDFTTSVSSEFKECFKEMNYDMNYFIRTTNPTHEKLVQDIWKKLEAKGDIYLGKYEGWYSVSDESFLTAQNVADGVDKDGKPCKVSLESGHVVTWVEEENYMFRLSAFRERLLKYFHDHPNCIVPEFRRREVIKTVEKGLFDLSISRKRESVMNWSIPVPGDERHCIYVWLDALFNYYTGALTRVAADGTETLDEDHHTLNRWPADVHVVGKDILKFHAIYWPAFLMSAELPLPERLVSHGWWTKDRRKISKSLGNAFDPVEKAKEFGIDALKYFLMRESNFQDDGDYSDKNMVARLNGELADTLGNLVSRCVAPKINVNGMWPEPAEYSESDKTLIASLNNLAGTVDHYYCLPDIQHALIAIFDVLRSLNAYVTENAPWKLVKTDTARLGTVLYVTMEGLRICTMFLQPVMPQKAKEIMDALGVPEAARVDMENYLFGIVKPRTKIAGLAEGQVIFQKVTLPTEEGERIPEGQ
The experiment can be described thus: Leishmania donovani Methionine tRNA synthetase (LdMetRS):v7. Dose response assay. Format: functional. Also on record: conc 80 nM, time 150 minutes.

The target in experiment [2] is Protein translocase subunit SecA (Escherichia coli (strain K12)) (UniProt P10408). Put plainly: Assay to Identify E. coli SecA ATPase Inhibitors. Format: functional. Conditions: 30 µM. More on the design: scale not given: direction of the effect not stated beside the values.
The target in experiment [3] is T2, Ubiquitin-activating enzyme e1, putative (Leishmania donovani (strain BPK282A1)) (UniProt E9BSI1).
T2 sequence (whole entry): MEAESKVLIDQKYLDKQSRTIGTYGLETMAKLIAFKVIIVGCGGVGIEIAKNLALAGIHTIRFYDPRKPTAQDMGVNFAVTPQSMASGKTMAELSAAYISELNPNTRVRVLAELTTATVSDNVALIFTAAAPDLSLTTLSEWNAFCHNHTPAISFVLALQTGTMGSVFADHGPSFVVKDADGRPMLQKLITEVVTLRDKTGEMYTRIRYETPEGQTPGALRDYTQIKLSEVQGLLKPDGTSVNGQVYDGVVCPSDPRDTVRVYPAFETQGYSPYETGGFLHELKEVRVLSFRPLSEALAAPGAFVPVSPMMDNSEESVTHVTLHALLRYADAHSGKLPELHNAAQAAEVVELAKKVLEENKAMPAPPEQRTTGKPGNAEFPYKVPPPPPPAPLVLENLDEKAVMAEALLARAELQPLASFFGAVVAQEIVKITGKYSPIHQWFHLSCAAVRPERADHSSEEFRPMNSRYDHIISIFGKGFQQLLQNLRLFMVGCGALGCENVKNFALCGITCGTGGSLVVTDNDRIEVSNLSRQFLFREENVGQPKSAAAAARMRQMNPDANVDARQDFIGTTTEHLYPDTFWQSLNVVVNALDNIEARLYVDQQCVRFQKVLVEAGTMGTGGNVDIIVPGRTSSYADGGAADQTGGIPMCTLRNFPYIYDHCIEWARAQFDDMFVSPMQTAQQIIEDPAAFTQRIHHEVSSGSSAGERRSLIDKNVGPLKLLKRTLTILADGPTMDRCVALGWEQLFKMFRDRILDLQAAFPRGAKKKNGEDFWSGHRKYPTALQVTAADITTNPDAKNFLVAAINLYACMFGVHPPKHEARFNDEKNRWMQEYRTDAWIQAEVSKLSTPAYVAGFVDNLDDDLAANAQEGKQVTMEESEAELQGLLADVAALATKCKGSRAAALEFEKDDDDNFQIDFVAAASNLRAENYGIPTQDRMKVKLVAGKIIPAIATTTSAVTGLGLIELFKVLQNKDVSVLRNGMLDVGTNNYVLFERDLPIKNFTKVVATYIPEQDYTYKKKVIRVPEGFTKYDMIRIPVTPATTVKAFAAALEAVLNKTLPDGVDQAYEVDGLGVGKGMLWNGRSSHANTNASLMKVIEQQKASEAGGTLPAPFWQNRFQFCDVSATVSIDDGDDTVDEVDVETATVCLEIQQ
The experiment can be described thus: Leishmania donovani Ubiquitin Activating Enzyme (LdE1). More on the design: scale not given: direction of the effect not stated beside the values. Format: functional. Conditions: 30 µM.

Experiment [4] addresses T3, Aspartate--tRNA(Asp/Asn) ligase (Mycobacterium tuberculosis (strain ATCC 25618 / H37Rv)) (UniProt P9WFW3).
T3 sequence (whole entry): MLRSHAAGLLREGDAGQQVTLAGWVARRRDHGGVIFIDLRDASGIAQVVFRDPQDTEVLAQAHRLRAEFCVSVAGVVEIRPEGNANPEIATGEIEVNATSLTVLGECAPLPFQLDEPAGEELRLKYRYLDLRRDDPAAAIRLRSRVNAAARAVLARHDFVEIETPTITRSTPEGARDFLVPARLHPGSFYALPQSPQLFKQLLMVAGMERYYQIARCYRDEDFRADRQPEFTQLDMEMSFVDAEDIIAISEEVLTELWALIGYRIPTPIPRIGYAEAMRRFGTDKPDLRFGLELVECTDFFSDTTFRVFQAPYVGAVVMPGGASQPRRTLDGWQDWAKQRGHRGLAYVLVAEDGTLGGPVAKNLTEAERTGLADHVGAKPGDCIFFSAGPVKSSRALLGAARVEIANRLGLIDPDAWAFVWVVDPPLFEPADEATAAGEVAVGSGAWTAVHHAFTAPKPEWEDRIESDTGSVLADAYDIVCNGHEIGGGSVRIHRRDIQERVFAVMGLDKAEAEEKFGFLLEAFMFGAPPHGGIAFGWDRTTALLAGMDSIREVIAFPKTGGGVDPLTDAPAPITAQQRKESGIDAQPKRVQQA
Put plainly: Assay for Asp RNA synthetase-1 from Mycobacterium tuberculosis. Format: functional. Also on record: scale not given: direction of the effect not stated beside the values. Conditions: 30 µM.

For experiment [5], the target named is AMP-activated protein kinase, AMPK (Homo sapiens) (UniProt P54646+O43741+P54619+Q9UGJ0+Q9Y478+Q13131+Q9UGI9). Put plainly: AMP-dependent Kinase enzyme assay. An in vitro enzyme assay that detects ADP turnover that is directly proportional to AMPK activity. This uses naive AMPK that is activated during the assay with MK-8722. Format: functional. More on the design: scale not given: direction of the effect not stated beside the values. Conditions: 30 µM.

In experiment [6] the target is Sialic acid-binding Ig-like lectin 9 (Homo sapiens) (UniProt Q9Y336). The experiment can be described thus: Hs-Siglec9 ALPHAscreen SOP 20170721. Also on record: scale not given: direction of the effect not stated beside the values. Conditions: 10 µM. In general terms: Bead proximity is the source of the signal in Alpha formats.
In another experiment the test system is Trypanosoma cruzi. Put plainly: Trypanosoma cruzi phosphomannomutase and mannose-1-phosphate guanylyltransferase assay. Conditions: 10 µM. Format: functional. More on the design: scale not given: direction of the effect not stated beside the values.
In experiment [7] the target is T4, Arginase-2, mitochondrial (Homo sapiens) (UniProt P78540).
T4 sequence (whole entry): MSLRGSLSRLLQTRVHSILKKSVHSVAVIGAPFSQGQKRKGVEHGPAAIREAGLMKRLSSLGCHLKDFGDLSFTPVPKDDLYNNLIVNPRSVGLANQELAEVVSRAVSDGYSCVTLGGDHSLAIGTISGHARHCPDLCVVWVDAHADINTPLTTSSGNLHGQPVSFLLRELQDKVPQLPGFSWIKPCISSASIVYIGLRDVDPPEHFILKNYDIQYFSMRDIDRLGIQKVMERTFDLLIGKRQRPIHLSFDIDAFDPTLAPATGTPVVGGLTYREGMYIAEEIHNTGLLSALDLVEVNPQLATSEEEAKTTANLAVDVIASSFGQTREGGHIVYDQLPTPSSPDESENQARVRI
Put plainly: in vitro enzyme assay to detect the production of urea directly proportional to the activity of Arginase II. More on the design: scale not given: in the data most compounds retested in dose-response had high values. Conditions: 33.3 µM. Format: functional.

Experiment [8] deals with T5, Proteasome subunit beta (Trypanosoma cruzi) (UniProt O96673).
T5 sequence (whole entry): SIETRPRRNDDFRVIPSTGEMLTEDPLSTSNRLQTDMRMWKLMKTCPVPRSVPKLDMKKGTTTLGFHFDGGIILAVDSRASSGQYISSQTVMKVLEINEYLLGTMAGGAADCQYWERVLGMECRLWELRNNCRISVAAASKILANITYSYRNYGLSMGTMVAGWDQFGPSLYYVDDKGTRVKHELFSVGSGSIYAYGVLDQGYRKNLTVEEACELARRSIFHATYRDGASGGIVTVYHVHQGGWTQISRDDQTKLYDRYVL
The experiment can be described thus: Trypanosoma cruzi proteasome chymotrypsin-like activity (TcProtChymo) assay. Format: functional. Also on record: scale not given: in the data most compounds retested in dose-response had high values. The note with it: 9.37 µM.

The next experiment is filed under the species Homo sapiens. The experiment can be described thus: To identify inhibition of the IFN signalling (Jak-Stat) pathway via expression of an eGFP reporter gene under the control of an IFN-stimulated response element (ISRE) containing MxA promoter. Format: functional. Also on record: scale not given: direction of the effect not stated beside the values. Conditions: 30 µM. For orientation: Reporter assays use an easily measured gene product as a stand-in for the process of interest.

Experiment [9] deals with Shiga toxin 2 (Escherichia coli O157:H7) (UniProt P09385+P09386). The experiment can be described thus: E. coli 0.157:H7 Shiga Toxin SOP - stx2 screening assay. Format: functional. More on the design: scale not given: direction of the effect not stated beside the values. Conditions: 30 µM.
The target in experiment [10] is T6, Tyrosyl-tRNA synthetase, putative (Trypanosoma cruzi (strain CL Brener)) (UniProt Q4DSP6).
T6 sequence (whole entry): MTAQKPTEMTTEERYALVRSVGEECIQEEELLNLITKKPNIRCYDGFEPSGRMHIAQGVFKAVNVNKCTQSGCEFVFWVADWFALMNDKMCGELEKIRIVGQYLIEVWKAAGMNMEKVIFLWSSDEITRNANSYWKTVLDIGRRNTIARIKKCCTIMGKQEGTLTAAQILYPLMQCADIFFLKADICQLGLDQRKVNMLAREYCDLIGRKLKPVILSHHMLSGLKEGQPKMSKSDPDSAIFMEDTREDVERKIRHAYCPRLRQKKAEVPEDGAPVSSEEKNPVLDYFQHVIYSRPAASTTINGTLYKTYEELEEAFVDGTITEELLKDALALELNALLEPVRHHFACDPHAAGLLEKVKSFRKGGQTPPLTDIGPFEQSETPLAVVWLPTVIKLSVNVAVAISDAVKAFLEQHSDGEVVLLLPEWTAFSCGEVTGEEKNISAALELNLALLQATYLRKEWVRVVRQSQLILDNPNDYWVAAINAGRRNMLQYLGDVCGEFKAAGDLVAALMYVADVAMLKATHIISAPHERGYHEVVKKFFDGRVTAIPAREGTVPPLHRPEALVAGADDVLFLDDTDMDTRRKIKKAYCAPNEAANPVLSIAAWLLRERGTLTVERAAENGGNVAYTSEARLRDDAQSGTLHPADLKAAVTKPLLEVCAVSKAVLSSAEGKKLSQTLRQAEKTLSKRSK
Put plainly: Trypanosoma cruzi tyrosyl tRNA synthetase (TcYRS) _High Tyrosine SOP. Format: functional. Also on record: scale not given: in the data most compounds retested in dose-response had high values. Conditions: 30 µM.

Experiment [11] concerns the target T6, Tyrosyl-tRNA synthetase, putative (Trypanosoma cruzi (strain CL Brener)). The experiment can be described thus: Trypanosoma cruzi tyrosyl tRNA synthetase (TcYRS) SOP. Format: functional. More on the design: scale not given: direction of the effect not stated beside the values. Conditions: 30 µM.
Experiment [12] addresses Chromo domain-containing protein 1 (Saccharomyces cerevisiae (strain ATCC 204508 / S288c) (Baker's yeast)) (UniProt P32657). The experiment can be described thus: ScCHD-1 Enzyme Inhibition Assay. Format: functional. Also on record: scale not given: in the data most compounds retested in dose-response had high values. Conditions: 30 µM.

Each structure is given as a SMILES string. For part of these data: Measured potencies and affinities stand elsewhere.

Sequence of Sialic acid-binding Ig-like lectin 9 (Homo sapiens) (Q9Y336 whole entry): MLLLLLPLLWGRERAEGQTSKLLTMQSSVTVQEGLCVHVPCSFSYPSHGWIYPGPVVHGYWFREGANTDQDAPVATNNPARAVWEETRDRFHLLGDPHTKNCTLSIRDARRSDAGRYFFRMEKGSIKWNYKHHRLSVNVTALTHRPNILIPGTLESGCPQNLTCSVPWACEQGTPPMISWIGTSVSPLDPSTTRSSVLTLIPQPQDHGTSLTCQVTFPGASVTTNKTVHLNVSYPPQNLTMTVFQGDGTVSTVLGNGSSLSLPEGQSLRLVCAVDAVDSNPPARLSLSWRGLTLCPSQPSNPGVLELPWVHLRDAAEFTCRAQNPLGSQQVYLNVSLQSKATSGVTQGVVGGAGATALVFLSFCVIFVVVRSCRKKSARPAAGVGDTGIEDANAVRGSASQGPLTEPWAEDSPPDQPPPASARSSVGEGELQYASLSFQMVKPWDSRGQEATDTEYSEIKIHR
Sequence of Protein translocase subunit SecA (Escherichia coli (strain K12)) (P10408 whole entry): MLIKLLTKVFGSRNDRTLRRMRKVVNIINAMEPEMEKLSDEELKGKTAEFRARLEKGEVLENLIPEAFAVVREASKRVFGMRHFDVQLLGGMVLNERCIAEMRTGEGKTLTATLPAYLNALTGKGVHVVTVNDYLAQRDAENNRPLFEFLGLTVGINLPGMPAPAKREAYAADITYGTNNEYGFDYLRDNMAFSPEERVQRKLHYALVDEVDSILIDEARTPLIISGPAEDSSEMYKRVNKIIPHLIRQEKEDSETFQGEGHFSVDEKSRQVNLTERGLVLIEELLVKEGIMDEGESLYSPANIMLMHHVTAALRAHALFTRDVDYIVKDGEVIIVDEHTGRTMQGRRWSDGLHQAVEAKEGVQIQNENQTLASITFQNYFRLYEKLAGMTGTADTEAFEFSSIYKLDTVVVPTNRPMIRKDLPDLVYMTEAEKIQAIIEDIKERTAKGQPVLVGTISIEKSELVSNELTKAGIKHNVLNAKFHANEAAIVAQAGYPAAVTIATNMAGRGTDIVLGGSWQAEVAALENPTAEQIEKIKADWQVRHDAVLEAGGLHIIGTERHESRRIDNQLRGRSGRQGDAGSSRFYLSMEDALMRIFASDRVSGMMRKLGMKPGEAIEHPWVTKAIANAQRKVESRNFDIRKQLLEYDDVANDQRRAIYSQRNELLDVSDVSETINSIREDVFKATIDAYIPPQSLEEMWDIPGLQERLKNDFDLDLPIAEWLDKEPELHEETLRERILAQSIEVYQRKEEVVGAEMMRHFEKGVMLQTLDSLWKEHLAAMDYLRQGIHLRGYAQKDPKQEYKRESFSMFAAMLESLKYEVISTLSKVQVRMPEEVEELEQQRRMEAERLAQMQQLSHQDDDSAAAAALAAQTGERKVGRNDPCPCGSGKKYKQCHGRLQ
Sequence of Chromo domain-containing protein 1 (Saccharomyces cerevisiae (strain ATCC 204508 / S288c) (Baker's yeast)) (P32657 whole entry, the tested form may be a part): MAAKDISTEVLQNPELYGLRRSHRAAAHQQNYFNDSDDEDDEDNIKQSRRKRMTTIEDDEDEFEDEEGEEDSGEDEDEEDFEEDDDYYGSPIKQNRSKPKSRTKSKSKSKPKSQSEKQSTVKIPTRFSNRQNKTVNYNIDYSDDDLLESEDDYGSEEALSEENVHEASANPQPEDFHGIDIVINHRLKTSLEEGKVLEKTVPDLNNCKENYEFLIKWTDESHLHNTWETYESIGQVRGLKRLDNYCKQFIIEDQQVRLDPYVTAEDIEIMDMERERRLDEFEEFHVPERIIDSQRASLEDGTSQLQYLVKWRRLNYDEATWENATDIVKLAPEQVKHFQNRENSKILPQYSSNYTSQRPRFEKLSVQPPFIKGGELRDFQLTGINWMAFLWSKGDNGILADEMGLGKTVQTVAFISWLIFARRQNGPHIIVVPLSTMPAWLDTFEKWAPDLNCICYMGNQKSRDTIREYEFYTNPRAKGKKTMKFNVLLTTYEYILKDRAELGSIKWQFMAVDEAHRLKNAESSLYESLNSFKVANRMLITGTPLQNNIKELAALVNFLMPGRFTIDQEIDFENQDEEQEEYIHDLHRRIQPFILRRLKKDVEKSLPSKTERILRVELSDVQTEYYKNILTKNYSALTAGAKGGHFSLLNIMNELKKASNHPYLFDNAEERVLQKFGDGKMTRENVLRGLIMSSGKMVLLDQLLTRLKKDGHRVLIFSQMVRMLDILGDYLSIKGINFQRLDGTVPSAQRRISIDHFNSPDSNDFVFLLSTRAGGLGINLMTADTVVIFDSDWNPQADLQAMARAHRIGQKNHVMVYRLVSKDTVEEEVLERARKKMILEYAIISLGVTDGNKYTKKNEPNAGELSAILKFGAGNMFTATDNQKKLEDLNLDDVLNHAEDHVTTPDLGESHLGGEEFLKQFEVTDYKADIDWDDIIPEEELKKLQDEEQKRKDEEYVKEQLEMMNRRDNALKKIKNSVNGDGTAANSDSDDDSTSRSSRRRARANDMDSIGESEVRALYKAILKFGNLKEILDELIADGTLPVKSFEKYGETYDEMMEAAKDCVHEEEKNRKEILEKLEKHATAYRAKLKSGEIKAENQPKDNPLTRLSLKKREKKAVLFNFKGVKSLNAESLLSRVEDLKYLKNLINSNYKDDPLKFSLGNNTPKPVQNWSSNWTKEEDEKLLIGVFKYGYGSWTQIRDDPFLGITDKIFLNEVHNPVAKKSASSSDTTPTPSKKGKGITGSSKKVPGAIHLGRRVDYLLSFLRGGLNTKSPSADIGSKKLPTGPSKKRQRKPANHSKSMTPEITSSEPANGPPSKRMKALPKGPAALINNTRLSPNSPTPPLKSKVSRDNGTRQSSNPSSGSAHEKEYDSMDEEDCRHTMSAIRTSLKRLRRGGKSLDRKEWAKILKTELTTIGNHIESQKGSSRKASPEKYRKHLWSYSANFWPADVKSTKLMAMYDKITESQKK

Turning to `Cc1nc(N2C[C@@H]3CCN(C)[C@@H]3C2)c2ccsc2n1`, the PXC50 in experiment [1] (MAX_EFFECT 4.081632653) and in experiment [1] (MAX_EFFECT 6.313131313) was under 4 throughout.

As to `c1cncc(OC[C@]23COC[C@H]2CN(Cc2cccs2)C3)c1`, the Percent Effect is -3.94% in [2]; 5.41% in [3]; 4.12% in [4]; 0.208% in [5]; -2.85% in experiment [6]; -2.34% in the experiment on Trypanosoma cruzi. In addition, the Percent Effect in experiment [7] is -0.417%; in experiment [8], 6.85%; in the experiment filed under Homo sapiens it was 11.9%; in experiment [9] it was -3%; in experiment [10] it was 6.93%; in experiment [11] it was 15.8%. The Percent Effect in [12] is 4.29%.

Consider `Cc1noc(C)c1CN1C[C@H](OCC2CC2)[C@H]2OCCC[C@H]21`, for which the Percent Effect is -4.83% in [2]; 8.11% in [3]; -3.74% in experiment [4]; -3.37% in experiment [5]; 5.64% in experiment [6]; 0.293% in the experiment with Trypanosoma cruzi. Moreover, the Percent Effect in experiment [7] is 4.71%; in [8] it was 8.84%; in the experiment filed under Homo sapiens, -6.54%; in [9] it was -3.9%; in experiment [10], 7.53%; in experiment [11], 11.1%. Moreover, the Percent Effect in experiment [12] was -10.2%.

Turning to `Cc1ccc(N2CCC3(CN(CCO)CCC3(F)F)C2)nn1` (stereo not given), the PXC50 in [1] (MAX_EFFECT 9.719626168) and in experiment [1] (MAX_EFFECT 11.33786848) was under 4 in each case.
